Whole data set: some 35,000 sequences, median “fluorescence intensity (a.u.)” near 10,000, cut for the highest 2% near 52,000. The sample as a whole holds a higher share of the highest values than the screen did.

This test deals with T1, OsWOX13 (Oryza sativa, UniProt Q5QMM3 1-267).
T1 sequence: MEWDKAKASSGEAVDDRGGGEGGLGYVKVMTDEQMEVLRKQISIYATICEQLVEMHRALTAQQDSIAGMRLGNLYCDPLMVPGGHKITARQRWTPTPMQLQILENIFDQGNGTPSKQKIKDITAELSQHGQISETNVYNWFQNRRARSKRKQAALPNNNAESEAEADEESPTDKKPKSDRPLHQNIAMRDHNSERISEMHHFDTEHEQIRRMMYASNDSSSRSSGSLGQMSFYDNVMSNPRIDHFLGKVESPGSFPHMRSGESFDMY
Description: protein-binding microarray (RPBM); PBS, 2% BSA, 51.3 ng/ul salmon testes DNA, 50 uM zinc acetate, 200 nM TF, 25 C, 1 h; high values mean tight binding. The settings on record: protein: recombinant; tags: N-terminal polyhistidine and DsRed monomer fusion (pET32a); label: CyDye5-dUTP incorporated in the synthesized complementary strand; 3' TTTTT single-stranded linker to array surface; dsDNA, one strand shown. The essentials:
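Transcription factors were each fused at the N-terminus to a polyhistidine tag plus DsRed and expressed in E. coli BL21-CodonPlus before Ni–NTA purification. Binding to a double-stranded custom Agilent array was carried out with 200 nM protein at 25 °C for 1 h in PBS, 2% BSA, salmon testes DNA and 50 µM zinc acetate. The binding signal is per-feature fluorescence intensity, in arbitrary units, on an Axon 4000B scanner.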
As for “CCAATTTAATAAAATAAATTGATACTATAAATATTACAATCGGAGTCACCTAGTGCAG”, the binding signal was 9090 fluorescence intensity (a.u.).
The figure for “TATTGATTAAATTTAATTTATAGATAGACTAATATTTTACCGGAGTCACCTAGTGCAG” is 29800 fluorescence intensity (a.u.); for “GTTATGTAATTAAAACGTTGTTTTCTTCTAATATATTGTCCGGAGTCACCTAGTGCAG” it is 7150 fluorescence intensity (a.u.).
Take “GATAAATTACGATAATACCCCTATACGAATTATTATCTCTCGGAGTCACCTAGTGCAG”: the binding signal is 12900 fluorescence intensity (a.u.).
For the sequence “ACTTGTGTGATGTTTGGATTGATGCCAAAACTTGCCAAATCGGAGTCACCTAGTGCAG”, the binding signal is 3930 fluorescence intensity (a.u.).
The result for “TATATATATATATATATATATATATATATATATATAGACACGGAGTCACCTAGTGCAG” reads 7880 fluorescence intensity (a.u.); that for “CTTGATGATTAATCAATTCAATCTTGGCTGTCATGAGAGGCGGAGTCACCTAGTGCAG”, 62000 fluorescence intensity (a.u.); that for “GTTTGTTTAGATTGGTACCATTTAAAATCATATTATTTTGCGGAGTCACCTAGTGCAG”, 20600 fluorescence intensity (a.u.).
The figure for “TTTTATATTTTAATTAATTACATAATGTAAATATTTCTCACGGAGTCACCTAGTGCAG” is 17100 fluorescence intensity (a.u.); for “ACTAATGACGGATTAATTAGGCTTAATAAATTCGTCTCGCCGGAGTCACCTAGTGCAG” it is 51500 fluorescence intensity (a.u.); for “TAATAATTAGTGATTAATTATCCTGACCATTGATTCAACACGGAGTCACCTAGTGCAG” it is 48300 fluorescence intensity (a.u.).
The result for “CATAATGATTGCGTTGAACGTTGGTTGCTTGATCATCTTTCGGAGTCACCTAGTGCAG” reads 18600 fluorescence intensity (a.u.); that for “ATCTAGAATTAGATGTGACATATCGTAGTACTATGAACCTCGGAGTCACCTAGTGCAG”, 4830 fluorescence intensity (a.u.).
“AATGGGAACTAATGGGCCGGATTGACTACTTTGCTACATTCGGAGTCACCTAGTGCAG”: the binding signal was 3240 fluorescence intensity (a.u.).
As for “TAATAATTTATTATGTGTATGTGTATGGCTAGGATACAGCCGGAGTCACCTAGTGCAG”, the binding signal was 16500 fluorescence intensity (a.u.).
The figure for “AATTACTGTCATGATTTGAATTTGCAATCATTTCCTGTACCGGAGTCACCTAGTGCAG” is 18800 fluorescence intensity (a.u.).
The figure for “ACCTTCACTTGATTGCTGGTGGTAGTAGTAGTAGTAGTACCGGAGTCACCTAGTGCAG” is 21700 fluorescence intensity (a.u.).
The result for “GGCCAGTAATTAACCATATTTATCATTTAAACTACTCAGTCGGAGTCACCTAGTGCAG” reads 9040 fluorescence intensity (a.u.); that for “AATATATGGATAATTGTACTAGATTATCCTATTTCATACACGGAGTCACCTAGTGCAG”, 6460 fluorescence intensity (a.u.); that for “AGTAATTGATTAATTTTGTGACAGAGGTGGTCACTATATGCGGAGTCACCTAGTGCAG”, 61000 fluorescence intensity (a.u.).
Take “AAATCAATTACTAGTGCGCGGTTTGTTGAGGAAAAGGCAACGGAGTCACCTAGTGCAG”: the binding signal was 6960 fluorescence intensity (a.u.).
The result for “TTCAGTTTCTAGCTGGAAGAGACCTCCTATCATATATTTCCGGAGTCACCTAGTGCAG” reads 53600 fluorescence intensity (a.u.); that for “TTTTATCTCACCAATCAATTTAATTTCTTTATTTATTTTCCGGAGTCACCTAGTGCAG”, 6870 fluorescence intensity (a.u.).
On to “AAAATATCAATTGGCCATAATCATTGTAAGCACTATACAGCGGAGTCACCTAGTGCAG”, for which the binding signal is 7780 fluorescence intensity (a.u.).
The result for “ACGTGATACATCTTGTTCTAGATTTGTTTAATTTAAGCCACGGAGTCACCTAGTGCAG” reads 3240 fluorescence intensity (a.u.).
The figure for “TGATAATTTTAAATTAAATAAGTAAATTTCAGAAAACTATCGGAGTCACCTAGTGCAG” is 29700 fluorescence intensity (a.u.).
The result for “TATTAAACGAATTATCACAAAATTATAGATTTATCATGTTCGGAGTCACCTAGTGCAG” reads 3760 fluorescence intensity (a.u.); that for “TTACTAGATTTATCATTAAACATACTATCATAATATGCAACGGAGTCACCTAGTGCAG”, 6040 fluorescence intensity (a.u.); that for “GTAATTATAATAATGAGTTACTGATCGAGAGGAGGAGAGGCGGAGTCACCTAGTGCAG”, 7580 fluorescence intensity (a.u.).
Turning to “CTGTAATCTTGCTGATTGAATTCTATTTTGATGTGCAGAGCGGAGTCACCTAGTGCAG”, the binding signal is 44800 fluorescence intensity (a.u.).
The figure for “AGGACATAATTTTAATGGGGAAATTGGTTCCATACCATCTCGGAGTCACCTAGTGCAG” is 20500 fluorescence intensity (a.u.).
For the sequence “CCAGATTGATGGCTATCATCAGGCCATGCTGTTCTCGTCTCGGAGTCACCTAGTGCAG”, the binding signal was 59800 fluorescence intensity (a.u.).
Regarding “TAATAATAATAATAATGCAAATTACCAAAATATAAGCCCACGGAGTCACCTAGTGCAG”, the binding signal was 6280 fluorescence intensity (a.u.).
The result for “CAAAATTTGATGAATGGAAGGGTCGAAACTGAGTGATTGCCGGAGTCACCTAGTGCAG” reads 23600 fluorescence intensity (a.u.).
As to “GTATGATTGGTTATGTAAAGTTTGTTTCTTGTTCTAGAGGCGGAGTCACCTAGTGCAG”, the binding signal is 58400 fluorescence intensity (a.u.).
The result for “AAGAGTTTAAATTTTAAAATGATTTTATAAGTGGTTAACCCGGAGTCACCTAGTGCAG” reads 7500 fluorescence intensity (a.u.); that for “AACCCTGATTTCCGTGCTCAACGTTTGACCGTCCGTCTTGCGGAGTCACCTAGTGCAG”, 4670 fluorescence intensity (a.u.).
The figure for “GCTCCGGCGAGGCGAGGTCGGAGATCCCACCGCCGTGTCGCGGAGTCACCTAGTGCAG” is 65500 fluorescence intensity (a.u.); for “CTTATGATTTTATTTAACCTGGTTTTGAAAGACAGGGGTTCGGAGTCACCTAGTGCAG” it is 18100 fluorescence intensity (a.u.).
The result for “TGAAATAATTAATTAAATTATCATTAAGCCCCAAACCGAGCGGAGTCACCTAGTGCAG” reads 57300 fluorescence intensity (a.u.).
For “TCACAATAGATAATTTATTCACTGAAAATTTTAGTTTTGGCGGAGTCACCTAGTGCAG”, the binding signal was 11100 fluorescence intensity (a.u.).
The figure for “GGGGATGGAAGGGTGATTGAGAGTAAGAATTGGAGGTGATCGGAGTCACCTAGTGCAG” is 30000 fluorescence intensity (a.u.); for “CTGACAGGTATTATTGCTTGATATATTTTACTCACTTTACCGGAGTCACCTAGTGCAG” it is 14800 fluorescence intensity (a.u.).
